DUSP3 inh = DUSP3 (human) phosphatase inhibition; P51452; recombinant VHR phosphatase, pNPP absorbance; inhibition, % at 13.3 µM; 0.52% of 290,000 active; AID 1654; in the data active means inhibition above about 50%
Autofluor counter = flagged as autofluorescent in microsphere protease counterscreen. compound autofluorescence counterscreen, microsphere flow cytometry; stronger effect = higher value. fluorescence intensity (test concentration not listed). 3.1% of 360,000 active. AID 624483; in the data active means fluorescence intensity above about 16000; inconclusive means no clear call, values can overlap the other calls
Anthrax LF prot = blocks Bacillus anthracis lethal factor protease; P15917; 0.12% of 360,000 active; AID 588501; inhibition, % at 10 µM; multiplex microsphere protease cleavage assay, LF; in the data active means inhibition above about 30%; inconclusive means no clear call, values can overlap the other calls; further: plate controls were buffer without enzyme for full effect and enzyme alone for no effect
Target sequence (P15917 whole entry, looked up): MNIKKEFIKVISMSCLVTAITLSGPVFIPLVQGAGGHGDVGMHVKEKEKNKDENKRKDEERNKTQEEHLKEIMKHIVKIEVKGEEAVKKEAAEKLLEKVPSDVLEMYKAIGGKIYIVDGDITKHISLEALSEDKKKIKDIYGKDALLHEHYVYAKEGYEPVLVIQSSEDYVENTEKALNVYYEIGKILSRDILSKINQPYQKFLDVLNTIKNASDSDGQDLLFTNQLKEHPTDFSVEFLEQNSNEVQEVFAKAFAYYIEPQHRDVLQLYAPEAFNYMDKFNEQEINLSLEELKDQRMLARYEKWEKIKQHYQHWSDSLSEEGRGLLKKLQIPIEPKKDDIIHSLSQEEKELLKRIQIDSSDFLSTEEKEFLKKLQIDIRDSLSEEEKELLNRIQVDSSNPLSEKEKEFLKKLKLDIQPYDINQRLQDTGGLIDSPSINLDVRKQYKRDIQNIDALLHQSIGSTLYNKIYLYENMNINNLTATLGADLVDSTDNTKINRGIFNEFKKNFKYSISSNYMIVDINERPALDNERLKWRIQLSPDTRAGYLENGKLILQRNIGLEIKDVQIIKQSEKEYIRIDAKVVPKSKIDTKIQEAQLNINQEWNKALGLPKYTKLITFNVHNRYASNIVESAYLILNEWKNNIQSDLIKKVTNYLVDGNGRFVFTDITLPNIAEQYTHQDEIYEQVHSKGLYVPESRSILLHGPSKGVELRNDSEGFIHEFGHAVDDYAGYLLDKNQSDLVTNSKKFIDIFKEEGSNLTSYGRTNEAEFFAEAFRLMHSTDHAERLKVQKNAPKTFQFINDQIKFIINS
BoNT-F LC inh = BoNT F light chain protease inhibition. Multiplex microsphere protease cleavage assay, flow cytometry. inhibition, % at 10 µM. 0.22% of 360,000 active. AID 588497; in the data active means inhibition above about 35%, passing the limit was not always enough; inconclusive means no clear call, values can overlap the other calls; further: plate controls were buffer without enzyme for full effect and enzyme alone for no effect
BoNT A protease = inhibitors of Botulinum neurotoxin A light chain protease; inhibition, % at 10 µM; 0.17% of 360,000 active; multiplex microsphere protease substrate cleavage, flow cytometry; AID 588499; in the data active means inhibition above about 30%; inconclusive means no clear call, values can overlap the other calls; further: plate controls were buffer without enzyme for full effect and enzyme alone for no effect
3CLpro inhibitor = SARS-CoV 3CLpro protease inhibition; P0C6X7; recombinant SARS-CoV 3CLpro, quenched FRET peptide cleavage; inhibition, % at 6 µM; 0.14% of 290,000 active; AID 1706; in the data active means inhibition above about 12%
BoNT-A LC CP1 = BoNT/A light chain protease inhibition; shares compounds with BoNT-F LC inh; multiplex microsphere protease assay, flow cytometry; inhibition, % at 10 µM; 3% of 720 active; AID 602139; in the data active means inhibition above about 32%
BoNT-F LC CP1 = BoNT/F light chain protease inhibition; inhibition, % at 10 µM; 720 tested, under 10 active; AID 602140; shares compounds with BoNT-F LC inh; multiplex microsphere protease cleavage assay, flow cytometry
LF protease CP1 = inhibitors of Bacillus anthracis lethal factor protease | shares compounds with BoNT-F LC inh | multiplex microsphere protease cleavage assay, LF | inhibition, % at 10 µM | 720 tested, under 10 active | AID 602142
The depositor's hits bear a star; i = inactive; ? = inconclusive; · = no result shown; + = active, no number. Hits are enriched below; roughly 3.9% of the tested compounds scored in any of these assays. Unless noted, how the calls were made is not given here.

SMILES	DUSP3 inh	Autofluor counter	Anthrax LF prot	BoNT-F LC inh	BoNT A protease	3CLpro inhibitor	BoNT-A LC CP1	BoNT-F LC CP1	LF protease CP1
Cn1ccnc1C(O)c1cc(C(C)(C)C)c(O)c(C(C)(C)C)c1 (configuration not stated)	1	6965	32*	14	25	4	4	0	2
CCCCNC(=O)C(CC)Sc1nc2sc(C(=O)OC)c(C)c2c(=O)n1N (configuration not stated)	40	10263	7	-2	-1	-3	·	·	·
CC(C)NC(=O)[C@H]1N2C(=O)c3ccccc3C2SC1(C)C (some centres not stated)	18	3866	4	36*	4	-2	0	-3	-3
CC(=O)Nc1ccc(-c2ccnc3c2CC(C)(C(=O)Nc2ccc4c(c2)OCO4)O3)cc1 (configuration not stated)	·	3039	-9	-10	0	·	·	·	·
CCOc1ccccc1NC(=O)c1ccc(S(=O)(=O)N(C)C)cc1	-18	?	39*	4	0	1	0	-4	-1
O=C(c1cc([N+](=O)[O-])[nH]n1)N1CCSCC1	12	3833	6	36*	-3	4	1	-2	2
N#CC(c1ccccc1)(c1ncc(C(F)(F)F)cc1Cl)N1CCOCC1 (configuration not stated)	23	10895	-1	0	0	3	·	·	·
COc1ccc(S(=O)(=O)NCC2CCCO2)cc1Cl (configuration not stated)	13	2925	-12	35*	-1	0	-1	-4	-2
CCc1nnc(NC(=O)CSc2nnc3nc(C)cc(C)n23)s1	13	3448	6	4	2	-2	·	·	·
COc1ccccc1OCc1nnc(SCC(=O)N2CCCC2)o1	-19	3915	2	13	2	-2	·	·	·
Cc1cc(C)c2cc(CN(CCN3CCCC3)C(=O)Nc3ccc(F)cc3)c(=O)[nH]c2c1	7	10627	6	62*	3	-4	-5	-11	-2
Cc1nn(-c2nnc(NC3CCCCC3)nn2)c(C)c1Br	-8	2147	10	8	35*	3	17	0	14
Cn1c(=O)c2c(nc(CN3CCCCC3)n2CCc2ccccc2)n(C)c1=O	36	2121	-2	7	0	3	·	·	·
COc1ccc(CNC(=O)CN(C(=O)CCC(=O)Nc2ccccn2)c2cc(C)ccc2C)cc1	8	3145	32*	-7	-2	4	1	-4	5
Cc1ccc(C2=NC3(CCCCCC3)NC2=S)cc1	-11	9507	-11	-4	-1	4	·	·	·
N#Cc1nc(-c2ccccc2F)oc1NCCc1ccccc1	-12	10751	2	42*	?	8	-3	-2	-4
O=C(CCc1ccccc1)NCCCN1CCOCC1	12	3514	-1	8	1	-7	·	·	·
COc1ccc(S(=O)(=O)Nc2cccc3c2O[C@H](CN(C)S(=O)(=O)c2ccccc2)[C@@H](C)CN([C@H](C)CO)C3=O)cc1	·	4338	-3	-3	-1	·	·	·	·
C=CC[C@]12C=C(OC)C(=O)C=C1O[C@@H](c1ccc3c(c1)OCO3)[C@H]2C	·	5540	-4	-1	-1	·	·	·	·
Cc1ccc(N(CCC#N)C(=O)COC(=O)C2CCN(S(=O)(=O)c3ccc4c(c3)OCCO4)CC2)cc1	·	7452	0	-6	-5	·	·	·	·
CCOC(=O)N1CCN(C(=O)CN(C)S(=O)(=O)c2ccc(OCC)cc2)CC1	7	3195	4	1	-2	5	·	·	·
O=C(Nc1nc(-c2ccccc2)c(-c2ccccc2)s1)c1ccc(S(=O)(=O)N2CCCCC2)cc1	-4	11466	-6	-7	0	-2	-1	-6	-5
COC(=O)c1cccc(NC(=O)Cn2cnc3c2c(=O)n(C)c(=O)n3C)c1	4	11314	-2	11	0	·	·	·	·
Cc1ccc(C(=O)N2CCc3ccccc32)cc1	13	8048	-4	-10	-1	-2	·	·	·
O=C1c2ccc3c4c(ccc(c24)C(=O)N1Cc1cccnc1)C(=O)N(Cc1cccnc1)C3=O	26	·	·	·	·	2	·	·	·
SMILES	DUSP3 inh	Autofluor counter	Anthrax LF prot	BoNT-F LC inh	BoNT A protease	3CLpro inhibitor	BoNT-A LC CP1	BoNT-F LC CP1	LF protease CP1
O=C(c1ccc(C(=O)N2CCCc3ccccc32)s1)N1CCCc2ccccc21	38	9169	3	2	0	0	·	·	·
CN(C(=O)CCS(=O)(=O)c1ccc2c(c1)oc(=O)n2C)C1CCCCC1	27	4518	0	1	0	4	·	·	·
COc1ccccc1N1C(=O)CC(N2CCN(c3ccc(F)cc3)CC2)C1=O (configuration not stated)	12	3063	19	40*	-2	0	0	-4	2
Cc1cc(C)c2c(c1)NC(c1cc3c(cc1Br)OCO3)C1CC=CC21 (configuration not stated)	26	1899	-10	+	4	9	-1	2	-2
Cc1cccc(N(CC(=O)N2CCCCCC2)S(C)(=O)=O)c1C	7	3213	-24	36*	-2	6	0	2	6
O=c1c(/C=C(\O)c2ccccc2)nc2ccccc2n1-c1ccccc1	-2	17938*	41*	+	61*	4	40*	36*	32*
COc1ccccc1-c1cnc(C(O)c2ccc(SC)cc2)[nH]1 (configuration not stated)	·	3121	-6	-11	-1	·	·	·	·
S=C(Nc1ccc2nc(-c3ccccn3)c(-c3ccccn3)nc2c1)N1CCCCC1	17	2750	9	8	33*	0	3	-3	0
COc1ccc(NS(=O)(=O)c2cccc(C(=O)Nc3ccccc3C(=O)O)c2)cc1	16	4460	3	?	-1	6	-1	-2	4
Nc1ncncc1-c1ccc2ccccc2c1	15	4786	-4	?	-8	3	·	·	·
CCn1cc(C(=O)O)c(=O)c2cc(F)c(N/N=C/c3ccccc3[N+](=O)[O-])cc21	-2	7283	-2	2	0	-8	·	·	·
CC(=O)NCCC(=O)N1CCCC(N2CCN(c3cccc(Cl)c3)CC2)C1 (configuration not stated)	-3	3199	-1	42*	1	1	-1	2	3
COc1cccc(Cc2n[nH]c(=S)n2Cc2ccco2)c1	-20	?	-4	?	-2	-1	·	·	·
CCOC(=O)c1c(NC(=O)Nc2ccc(Cl)cc2)sc(C)c1C	25	27117*	41*	i	-30	-2	-1	1	-6
COc1ccc(Cn2c(=O)[nH]c3cc(OC)c(OC)cc3c2=O)cc1	0	3925	-9	36*	4	-2	0	1	-2
Cn1c(=O)c2c(ncn2CC(=O)OCC(=O)NCCc2ccccc2)n(C)c1=O	·	5781	3	17	0	·	·	·	·
CCCC(C(=O)NC1CCCC1)N(C(=O)Cn1nnc(-c2ccc(C)o2)n1)c1ccccc1F (configuration not stated)	7	3355	10	31	2	6	·	·	·
CC(C)(C)NC(=O)C1CCN(c2ccc(S(=O)(=O)N3CCOCC3)cc2Cl)CC1	16	3282	0	-4	0	4	·	·	·
